Results taken from PubChem BioAssay (NCATS).
Calls of active or inactive are those of the source. Calls come from the whole dose curve; as a rule, active = well fitted curve in the direction sought with a large enough effect; inconclusive = small, poorly fitted or top-dose-only effect, or effect the other way, or another doubt; inactive = no such curve, though single readings can be large or run the other way.

Assay: qHTS for inhibitors of adenylyl cyclases using a fission yeast platform: a pilot screen against the NCATS LOPAC library (AID 1347410)
Settings: S. pombe CHP2027, fbp1-GFP fluorescence, 18 h; series mostly up to 57.5 µM
Procedure, shortened: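 GFP from fbp1-GFP reporter, read by Acumen laser cytometry, indicates AC inhibition in fission yeast expressing AC9, GNAS and PDE4D2. Cells grown 18 h in the dark at 30C with compounds, final up to 57 uM.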
In the case of `CC(=O)OCC1=C(C(=O)O)N2C(=O)[C@@H](NC(=O)CCC[C@@H](N)C(=O)O)[C@H]2SC1`, the outcome is reported as “inactive”.
For `Cc1o[nH]c(=O)c1CC(N)C(=O)O` (configuration not stated), the outcome was “inactive”.
For `CN(N=O)c1ccc(O)c(O)c1`, the outcome was “inactive”.
For `NC(Cc1cc(O)c(O)cc1O)C(=O)O` (configuration not stated), the outcome was “inactive”.
In the case of `CCCN1CCc2cc(O)cc3c2[C@H]1Cc1ccc(O)c(O)c1-3`, the outcome is reported as “inactive”.
For `O=C1C=CC(=O)C=C1`, the outcome was “inactive”.
For `NC(N)=Nc1ccc2[nH]c3c(c2c1)C[C@@]1(O)[C@H]2Cc4ccc(O)c5c4[C@@]1(CCN2CC1CC1)[C@H]3O5`, the outcome was “inactive”.
With `NC(CCCCCP(=O)(O)O)C(=O)O` (configuration not stated) the outcome was “inactive”.
For `CC(C)NP(=O)(NC(C)C)OP(=O)(NC(C)C)NC(C)C`, the outcome was “inactive”.
In the case of `Cc1[nH]c2ccc(O)cc2c1CCN`, the outcome is reported as “inactive”.
In the case of `NNC(N)=O`, the outcome is reported as “inactive”.
For `Cc1sc2ccccc2c1CC1=NCCN1`, the outcome was “inactive”.
In the case of `COc1ccc2[nH]c3c(c2c1)CCNC3`, the outcome is reported as “inactive”.
In the case of `C[C@H](N)CN1CCc2ccc(Br)cc21`, the outcome is reported as “inactive”.
For `NC(=O)c1ccc(OCC(O)CN2CC=C(c3ccc(F)cc3)CC2)cc1` (configuration not stated), the outcome was “inactive”.
For `CCCn1c(=O)c2[nH]c(C3CCCC3)nc2n(CCCOC(=O)c2ccc(S(=O)(=O)F)cc2)c1=O`, the outcome was “inactive”.
In the case of `CCCN(CCC)C1Cc2cc(OC)c(OC)cc2C1`, the outcome is reported as “inactive”.
With `CN1CCC(c2c[nH]c3ccc(O)cc23)CC1` the outcome was “inactive”.
In the case of `CCCN1CC[C@@H]2c3cc(O)ccc3CC[C@@H]21`, the outcome is reported as “inactive”.
With `C[N+](C)(C)CCOC(=O)CBr` the outcome was “inactive”.
In the case of `c1ccc2c(N3CCNCC3)cccc2c1`, the outcome is reported as “inactive”.
With `CCS(=O)(=O)Nc1cccc(C(=C2CCCCC2)c2cnc[nH]2)c1` the outcome was “inactive”.
For `C[C@H](N)Cc1cccc(C(F)(F)F)c1`, the outcome was “inactive”.
In the case of `CO[C@H]1CC=C2CCN3CCC4=C(CC(=O)OC4)[C@]23C1`, the outcome is reported as “inactive”.
With `CC(N)Cc1c[nH]c2ccc(OCc3cccs3)cc12` (configuration not stated) the outcome was “inactive”.
For `O=c1ccc2[nH]cc(C3=CCNCC3)c2[nH]1`, the outcome was “inactive”.
For `NCC(O)c1cc(O)c(O)cc1F` (configuration not stated), the outcome was “inactive”.
For `CCCN(CCC)C1CCc2cccc(O)c2C1` (configuration not stated), the outcome was “inactive”.
For `N=C(N)c1ccc(CS(=O)(=O)F)cc1`, the outcome was “inactive”.
With `CC(=O)c1c(O)c(C)c(O)c(Cc2c(O)c3c(c(C(=O)/C=C/c4ccccc4)c2O)OC(C)(C)C=C3)c1O` the outcome was “inactive”.
For `CC(C)(O)[C@@H]1C2OC(=O)[C@@H]1[C@]1(O)C[C@H]3O[C@]34C(=O)O[C@H]2[C@]14C` (tested in a mixture with another compound), the outcome was “inactive”.
With `C[C@H]1C2Cc3ccc(O)cc3[C@@]1(C)CCN2CC1CC1` the outcome was “inactive”.
